Screening data (PubChem)
NR3A LBD binder = binders of NR3A ligand-binding domain, primary screen, biophysical, differential scanning fluorimetry, uHTS | Glutamate receptor ionotropic, NMDA 3A (GRIN3A) ligand-binding domain | NR3A LBD differential scanning fluorimetry, Tm shift; 0% = protein alone, 100% = glycine-bound protein | actives 2.5% (n = 340,000) | Tm shift relative to glycine control, % at 25 µM;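 active = melting temperature shift of at least 10% of the positive control shift, at one fixed dose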
Mdm2 MdmX PPI = inhibitors of human Mdm2-MdmX association, primary screen, cell-based, luminescence, split luciferase, SaOS-2, uHTS. SaOS-2 split-luciferase Mdm2/MdmX complementation. inhibition, % at 8 µM. actives 3% (n = 330,000). AID 485346, 2010;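 active = inhibition of at least 50% at 8 µM in the primary screen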
Target sequence (O15151 whole entry, looked up): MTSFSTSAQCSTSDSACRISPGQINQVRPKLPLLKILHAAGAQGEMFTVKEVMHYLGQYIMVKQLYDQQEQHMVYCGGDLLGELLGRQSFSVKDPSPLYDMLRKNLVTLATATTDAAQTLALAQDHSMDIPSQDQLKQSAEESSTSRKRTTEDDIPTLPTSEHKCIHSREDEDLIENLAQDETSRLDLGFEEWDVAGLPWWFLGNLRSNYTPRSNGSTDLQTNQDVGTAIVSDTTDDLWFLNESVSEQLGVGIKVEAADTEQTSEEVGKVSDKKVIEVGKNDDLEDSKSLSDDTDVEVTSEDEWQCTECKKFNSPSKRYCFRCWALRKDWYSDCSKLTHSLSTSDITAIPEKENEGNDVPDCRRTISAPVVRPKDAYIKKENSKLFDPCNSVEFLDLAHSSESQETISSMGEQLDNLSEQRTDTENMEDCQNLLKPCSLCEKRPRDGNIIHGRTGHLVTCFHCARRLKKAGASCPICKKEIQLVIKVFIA
Target sequence (Q00987 whole entry, looked up): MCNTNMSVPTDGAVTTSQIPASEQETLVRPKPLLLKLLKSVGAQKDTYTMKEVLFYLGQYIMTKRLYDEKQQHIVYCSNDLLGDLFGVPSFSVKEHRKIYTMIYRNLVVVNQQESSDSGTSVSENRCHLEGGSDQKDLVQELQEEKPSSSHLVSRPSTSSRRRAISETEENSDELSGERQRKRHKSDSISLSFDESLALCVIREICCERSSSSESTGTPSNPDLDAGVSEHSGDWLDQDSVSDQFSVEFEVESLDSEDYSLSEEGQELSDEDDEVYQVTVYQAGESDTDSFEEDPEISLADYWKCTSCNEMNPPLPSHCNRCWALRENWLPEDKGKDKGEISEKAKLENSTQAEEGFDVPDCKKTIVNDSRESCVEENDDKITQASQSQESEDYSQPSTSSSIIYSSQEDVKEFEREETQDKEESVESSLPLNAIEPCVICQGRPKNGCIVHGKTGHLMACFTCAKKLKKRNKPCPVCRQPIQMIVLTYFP
Gli-Sufu antag = Gli-Sufu pathway antagonists, primary screen, luciferase luminescence, Sufu-KO-LIGHT cells, uHTS | Sufu-KO-LIGHT fibroblasts, Gli luciferase reporter luminescence | inhibition, % at 5 µM | actives 0.74% (n = 340,000) | AID 588413, 2011;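 active = inhibition above about 55%, limit read from the data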;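 note: 0% = DMSO-treated cells and 100% = wells with medium but no cells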
Beta apoptosis = inhibitors of cytokine-induced beta cell apoptosis, primary screen, luminescence. INS-1E cytokine-induced death, ATP luminescence, 48 h; percent of positive-control rescue, neutral wells zero. protection from apoptosis, % (no concentration beside the values). actives 0.8% (n = 300,000);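 active = Every replicate reaches about 75%, or at least half do and their mean reaches it too, limit read from the data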;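 note: 0% = cytokine-treated negative control wells and 100% = positive control rescue; higher means more ATP so stronger rescue from cytokine killing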
MPTP inh = mitochondrial permeability transition pore inhibitors, primary screen, biochemical, isolated mouse mitochondria, absorbance. actives 1.4% (n = 360,000). AID 602449, 2012. inhibition, % at 10 µM. Ca2+ swelling absorbance, 30 min;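 active = inhibition of 50% or more, scaled per plate between neutral and stimulator controls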;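 note: 0% = DMSO wells given calcium and 100% = 1 mM EGTA wells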
CSC inhib = cancer stem cell viability inhibitors, primary screen, luminescence | AID 2717, 2010 | inhibition, % at 7.5 µM | actives 1.1% (n = 300,000) | cancer stem cell-like cells viability; in the data active = inhibition above about 75%; tested in HMLE shEcad cells
Gli antag conf = Gli-SUFU pathway antagonists, confirmation, single concentration, luciferase luminescence, Sufu-KO-LIGHT cells | Gli luciferase reporter | shares compounds with Gli-Sufu antag | inhibition, % at 5 µM | actives 40% (n = 2,500);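 active = mean inhibition at 5 µM reaching about 45%, limit read from the data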;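 note: plate controls were DMSO-treated cells for no effect and wells lacking cells for full effect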
SufuKO cytotox = cytotoxicity in Sufu-KO-LIGHT cells, confirmation, cytotoxicity control for Gli-SUFU antagonist project, cell-based, ATP luminescence, single concentration | shares compounds with Gli-Sufu antag | cytotoxicity, % at 5 µM | actives 32% (n = 2,500) | AID 651994, 2013;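 active = mean cytotoxicity at 5 µM above about 25%, limit read from the data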;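 note: cells exposed to compound overnight for roughly 16 to 18 hours; plate controls were DMSO wells with cells for no effect and medium without cells for full effect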
Wnt3a cs = Wnt3a reporter signal inhibition, confirmation, counter-screen for Gli-SUFU antagonist project, Wnt-LIGHT cells, luminescence, single concentration. shares compounds with Gli-Sufu antag. Wnt3a-driven luciferase reporter. inhibition, % at 6.25 µM. actives 20% (n = 2,500). AID 651995, 2013;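 active = mean inhibition above about 25%, limit read from the data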
The depositor's hits bear a star. In the library only some 6.6% were active in any assay of this set; here they are far more common.

`Cn1c(NC2CCCCC2)cc(=O)n(C)c1=O` gave NR3A LBD binder 6, Mdm2 MdmX PPI 26, Gli-Sufu antag 13, Beta apoptosis -1, MPTP inh -1 and CSC inhib -12.
For CCCCc1ccc(/C(C)=N/NC(=O)C2CCCC2)cc1 the results were NR3A LBD binder 0, Mdm2 MdmX PPI -2, Gli-Sufu antag -11, Beta apoptosis -2, MPTP inh 1 and CSC inhib -1.
Nc1ccc(C23CC4CC(CC(CO)(C4)C2)C3)cc1 was read as NR3A LBD binder 1, Mdm2 MdmX PPI 10, Gli-Sufu antag -3, Beta apoptosis 9, MPTP inh -1 and CSC inhib -12.
Screening Clc1ccc(-n2ncc3c(NCCN4CCOCC4)ncnc32)cc1 returned NR3A LBD binder -1, Mdm2 MdmX PPI 21, Gli-Sufu antag 54, Beta apoptosis -5, MPTP inh -1, CSC inhib 11, Gli antag conf 66*, SufuKO cytotox 18 and Wnt3a cs 59*.
Cc1cccc(-c2nc(CSCC(=O)NCc3cccs3)c(C)o2)c1 was read as NR3A LBD binder 2, Mdm2 MdmX PPI -4, Gli-Sufu antag 55*, Beta apoptosis -10, MPTP inh -1, CSC inhib -18, Gli antag conf 13, SufuKO cytotox 7 and Wnt3a cs -7.
Screening CSCCC(NC(=O)C1CCC(C)CC1)C(=O)Nc1ccc(NC(C)=O)cc1 (centres undefined) returned NR3A LBD binder 1, Mdm2 MdmX PPI 6, Gli-Sufu antag -14, Beta apoptosis 4, MPTP inh -1 and CSC inhib -5.
Screening CC1(C)CC(=O)c2c(noc2-c2ccccc2)C1 returned NR3A LBD binder 1, Mdm2 MdmX PPI 14, Gli-Sufu antag 75*, Beta apoptosis -1, MPTP inh -1, CSC inhib 48, Gli antag conf 20, SufuKO cytotox 28* and Wnt3a cs -47.
Screening Cc1cc(=O)oc2cc(OCC(O)CN3CCc4ccccc4C3)ccc12 (centres undefined) returned NR3A LBD binder -1, Mdm2 MdmX PPI 17, Gli-Sufu antag 95*, Beta apoptosis 6, MPTP inh 4, CSC inhib 6, Gli antag conf 11, SufuKO cytotox 14 and Wnt3a cs -44.
`Fc1cccc(CN2CCN3CCCC3C2C2CCCCC2)c1` (centres undefined) gave NR3A LBD binder -4, Mdm2 MdmX PPI 14, Gli-Sufu antag 32, Beta apoptosis -1, MPTP inh 42 and CSC inhib -2.
For COc1ccc(CCN(C)Cc2nc(-c3cnccn3)no2)cc1OC the results were NR3A LBD binder -1, Mdm2 MdmX PPI -2, Gli-Sufu antag -4, Beta apoptosis -2, MPTP inh 0 and CSC inhib 3.
`NC[C@H](Cc1ccccc1)NCCCCC1CCCCC1` gave NR3A LBD binder -3, Mdm2 MdmX PPI -14, Gli-Sufu antag -6, Beta apoptosis -2, MPTP inh 0 and CSC inhib 1.
Screening Cc1ccc(-n2nc3c(=O)n(CCCC(=O)NCc4ccco4)nc(C)c3c2C)cc1 returned NR3A LBD binder 0, Mdm2 MdmX PPI 17, Gli-Sufu antag 12, Beta apoptosis 4, MPTP inh 0 and CSC inhib 5.
For COc1ccc2[nH]c3c(c2c1)CCN1C(=O)C(CC(=O)NC(C)(C)C)C[C@H](C(=O)N2CCCCC2)[C@@]31CCc1ccccc1 (some centres undefined) the results were NR3A LBD binder 0, Mdm2 MdmX PPI 28, Gli-Sufu antag 25 and MPTP inh 0.
Screening CC(C)(C)NC(=O)NC(=O)COC(=O)c1ccc2c(c1)S(=O)(=O)N=C1CCCCCN12 returned NR3A LBD binder -5, Mdm2 MdmX PPI -6, Gli-Sufu antag -3, Beta apoptosis -14, MPTP inh 1 and CSC inhib -21.
`CN1/C(=C\C(=S)NC(=O)c2ccccc2Cl)C(C)(C)c2ccccc21` gave NR3A LBD binder 0, Mdm2 MdmX PPI -5, Gli-Sufu antag 73*, Beta apoptosis 100*, MPTP inh 7, CSC inhib 57, Gli antag conf 55*, SufuKO cytotox 31* and Wnt3a cs 30*.
O=C(CCc1ccccc1)NC1(Cc2ccccc2)CCN(CCc2cccs2)C1=O (centres undefined) was read as NR3A LBD binder 2, Mdm2 MdmX PPI 22, Gli-Sufu antag 0, Beta apoptosis 0, MPTP inh 0 and CSC inhib -17.
For Cc1ccc2c(c1)C(=O)CC(O)(C(F)F)O2 (centres undefined) the results were NR3A LBD binder 1, Mdm2 MdmX PPI 19, Gli-Sufu antag 55*, Beta apoptosis -3, MPTP inh 1, CSC inhib -9, Gli antag conf 11, SufuKO cytotox -1 and Wnt3a cs 9.
Screening CN1N=C(N)c2cn(C3OC(COP(=O)(O)O)C(O)C3O)c3ncnc1c23 (centres undefined) returned NR3A LBD binder -1, Gli-Sufu antag 89*, MPTP inh 1, Gli antag conf 86*, SufuKO cytotox 63* and Wnt3a cs 71*.
`COC(=O)c1c(C)[nH]c(C(=O)OCC(=O)N(CC(C)C)c2c(N)n(Cc3ccccc3)c(=O)[nH]c2=O)c1C` gave NR3A LBD binder -1, Mdm2 MdmX PPI 23, Gli-Sufu antag -3, Beta apoptosis 1, MPTP inh 5 and CSC inhib -6.
Cc1c(NC(=O)COC(=O)c2ccc(Cl)nc2)c(=O)n(-c2ccccc2)n1C was read as NR3A LBD binder 1, Mdm2 MdmX PPI 12, Gli-Sufu antag 10, Beta apoptosis 3 and MPTP inh 0.
